Columns and labels:
[1] = system: HCC1937; assay: relative cell viability, compound + RSL3, vs DMSO (fraction of DMSO control); higher = less growth inhibition; details: 72 h
[2] = system: MDA-MB-231; assay: as above; details: 72 h
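Note: breast cancer cell viability read out with the CCK-8 kit after co-treatment of each compound with the ferroptosis inducer RSL3.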

Structure (SMILES) | relative cell viability [1] | relative cell viability [2]
O=C(CCCCc1ccc2c(c1)OCO2)N1CCCCC1 + COC(=O)c1ccc([C@H]2c3[nH]c4ccccc4c3C[C@H](C(=O)OC)N2C(=O)CCl)cc1 [RSL3] | 0.262 | 0.562
Cc1nc2ccc(C(=O)N3CCC4(CC3)CC(=O)c3c(cnn3C(C)C)C4)cc2[nH]1 + COC(=O)c1ccc([C@H]2c3[nH]c4ccccc4c3C[C@H](C(=O)OC)N2C(=O)CCl)cc1 [RSL3] | 0.402 | 0.591
COc1ccc(/C=C/c2cc(O)cc(O[C@@H]3O[C@H](CO)[C@@H](O)[C@H](O)[C@H]3O)c2)cc1 [Deoxyrhapontin] + COC(=O)c1ccc([C@H]2c3[nH]c4ccccc4c3C[C@H](C(=O)OC)N2C(=O)CCl)cc1 [RSL3] | 0.532 | 0.693
COc1ccc2[nH]cc(CCNC(C)=O)c2c1 [Melatonine] + COC(=O)c1ccc([C@H]2c3[nH]c4ccccc4c3C[C@H](C(=O)OC)N2C(=O)CCl)cc1 [RSL3] | 0.613 | 0.465
Cc1cc(SCc2sc(-c3ccc(C(F)(F)F)cc3)nc2C)ccc1OCC(=O)O + COC(=O)c1ccc([C@H]2c3[nH]c4ccccc4c3C[C@H](C(=O)OC)N2C(=O)CCl)cc1 [RSL3] | 0.339 | 0.554
O=C(O)CCn1c2c(c3ccccc31)C[C@H](NS(=O)(=O)c1ccc(F)cc1)CC2 [Ramatroban] + COC(=O)c1ccc([C@H]2c3[nH]c4ccccc4c3C[C@H](C(=O)OC)N2C(=O)CCl)cc1 [RSL3] | 0.41 | 0.554
O=C(O)Cc1cccc(OCCCN(Cc2cccc(C(F)(F)F)c2Cl)CC(c2ccccc2)c2ccccc2)c1 + COC(=O)c1ccc([C@H]2c3[nH]c4ccccc4c3C[C@H](C(=O)OC)N2C(=O)CCl)cc1 [RSL3] | 0.418 | 0.686
